The panel holds about 83,000 compounds, 20% with a hit somewhere; the sample as a whole holds those more often.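 Values shown are percent growth following 48 h exposure of cells in 96-well plates to a single concentration of compound; below 10 was considered active.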 A number with no mark means an inactive call. Activity calls are given as the source filed them.
Tests used:
Assay in all cases: NCI-60 one-dose screen, 48 h (100 = growth as untreated, 0 = no growth, -100 = all killed)
Conditions in all cases: 10 µM unless noted
NCI-H23 lung = system: NCI-H23 lung
NCI-H226 lung = system: NCI-H226 lung
NCI-H322M lung = system: NCI-H322M lung
HOP-62 NSCLC = system: HOP-62 NSCLC
NCI-H460 lung = system: NCI-H460 lung
HOP-92 NSCLC = system: HOP-92 NSCLC
NCI-H522 lung = system: NCI-H522 lung
A549/ATCC NSCLC = system: A549/ATCC NSCLC
786-0 renal = system: 786-0 renal
COLO 205 colon = system: COLO 205 colon

Row | Structure (SMILES) | growth (NCI-H23 lung) | growth (NCI-H226 lung) | growth (NCI-H322M lung) | growth (HOP-62 NSCLC) | growth (NCI-H460 lung) | growth (HOP-92 NSCLC) | growth (NCI-H522 lung) | growth (A549/ATCC NSCLC) | growth (786-0 renal) | growth (COLO 205 colon)
1 | CCc1c2c(nc3ccc(OC(=O)NCc4ccc(B5OC(C)(C)C(C)(C)O5)cc4)cc13)-c1cc3c(c(=O)n1C2)COC(=O)[C@]3(O)CC | -28.3% (active) | -65.4% (active) | 5.73% (active) | -5.68% (active) | -16.7% (active) | 8.05% (active) | -23.2% (active) | 4.61% (active) | 6.78% (active) | 7.58% (active)
2 | CCCCCCCCCCN(CCCCCCCCCC)CC(=O)c1ccc2cc(Br)c3ccccc3c2c1 | 47.4% | 99.4% | 65.7% | 96.4% | -65.9% (active) | -77% (active) | 63.4% | 82.3% | 54.1% | 104%
3 | Cc1nn(-c2ccccc2)c2nc3c(c(-c4ccc(Cl)cc4)c12)CNC1(CCSCC1)N3 | 97.4% | 81.2% | 100% | 93.6% | 99.6% | 74.1% | 110% | 87% | 105% | 94.5%
4 | COc1cc(-c2n/c(=C\c3c(O)[nH]c4ccc(Cl)cc34)cc3c2=Nc2ccccc2-3)cc(OC)c1OC | -2.92% (active) | 62.6% | 68% | -8.81% (active) | -38% (active) | -25.4% (active) | -0.596% (active) | -39.4% (active) | -37.1% (active) | 8.86% (active)
5 | CCSC1=NC2C(N(CC)C(=O)N2CC)N1/N=C/C=C/c1ccccc1[N+](=O)[O-] (stereo not given) | 21.9% | 47.1% | 31.2% | 33.7% | 1.33% (active) | 19.8% | -1.31% (active) | 19% | 19% | 3.83% (active)
6 | c1cc2ccc3cc2cc1CNCCOCCNCc1ccc2ccc(cc2c1)CNCCOCCNC3 | -52.6% (active) | -29.4% (active) | -10.7% (active) | -10.2% (active) | -9.48% (active) | -31.5% (active) | -61.6% (active) | 0.178% (active) | 43.5% | -53.2% (active)
7 | CC(C)(C)OC(=O)Nc1ccc2c(c1)C(NC(=O)Nc1cccc(C#N)c1)CC(C)(C)O2 (stereo not given) | 41% | 48.4% | 73.6% | 45.8% | 25.9% | 39.1% | 33.7% | 40% | 50.8% | 53.7%
8 | COc1cccc(Nc2nccc(Nc3ccc4[nH]ncc4c3)n2)c1 | -29.1% (active) | -17.3% (active) | 7.17% (active) | -11.4% (active) | -68.1% (active) | -11.2% (active) | -68.4% (active) | -68.3% (active) | -12.5% (active) | -88.4% (active)
9 | Oc1ccc(CN2CCC(N3CCOCC3)CC2)c2cccnc12 | 15.2% | 64.6% | 57% | 17.2% | 10.8% | -16% (active) | -14.9% (active) | 14.1% | 35.1% | 104%
10 | C=C(C)[C@@H]1CC[C@]2(C(=O)NC3CCCCC3)CC[C@]3(C)[C@H](CC[C@@H]4[C@@]5(C)CCC(=O)C(C)(C)[C@@H]5CC[C@]43C)[C@@H]12 | 88.7% | 74.6% | 91.9% | 97.7% | 98.3% | 81.5% | 86.9% | 85.6% | 85.7% | 103%
11 | Cn1cc(-c2csc(-c3ccccc3)n2)c2cccnc21 | -54.3% [100 µM] (active) | -11.7% [100 µM] (active) | -23.6% [100 µM] (active) | -74.3% [100 µM] (active) | -56.2% [100 µM] (active) | -53% [100 µM] (active) | -24.3% [100 µM] (active) | -12.8% [100 µM] (active) | -77.4% [100 µM] (active) | -67.2% [100 µM] (active)
12 | CCCCC1CCCCN1C(=O)OCC (stereo not given) | 102% | 121% | 101% | 103% | 107% | 88.5% | 94.1% | 95.1% | 93% | 102%
13 | Cc1ccccc1NC(=O)N/C(N)=N/c1nc(-c2cccc([N+](=O)[O-])c2)cs1 | 16.8% | 58.8% | 90.7% | 42.3% | 27% | 60.2% | 18% | 54.2% | 71.6% | 37.5%
14 | Oc1c(CN2CCCC2)cc(COCc2ccc(Br)cc2)c2cccnc12 | 20.7% | -0.576% (active) | -5.34% (active) | -4.92% (active) | -21.8% (active) | 27.6% | -45% (active) | 4.92% (active) | -8.02% (active) | 39.1%
